Compound activity as filed in PubChem.
An excerpt weighted towards active compounds, which were near 2.2% of everything screened.
MEKK2 mut-MEK5 – signal of MEK5 binding to mutant human MEKK2 PB1 domain; AID 1530; bead flow cytometry, Alexa488-MEK5 binding to MEKK2 mutant; actives 0.35% (n = 290,000); percent response, % at 10 µM; in the data active = percent response above about 24%, passing the limit was not always enough
MEKK3 PB1 HTS – modulators (inhibitors or enhancers) of MEK5 binding to human MEKK3 PB1 domain; bead-based flow cytometry, Alexa488-MEK5 binding to MEKK3; actives lie on both sides; 0 = blocked by unlabeled MEK5, 100 = vehicle; binding response (% of control), % at 10 µM; actives 1.4% (n = 290,000);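 active = binding response more than 3 SD above or below the average of its plate-row segment, actives on both sides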;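 also: Alexa488 bead fluorescence after subtracting the streptavidin-only scavenger bead signal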
VLA-4 inh – inhibition in a human VLA-4 binding assay; AID 2557; inhibition, % (about 7 µM as worked out from the volumes in the protocol); VLA-4 expressing cells, ligand binding flow cytometry; actives 0.2% (n = 330,000); P13612; in the data active = inhibition above about 50%
MEKK2wt PB1 HTS – raises or lowers MEK5 binding to wildtype human MEKK2 PB1 domain | Q9Y2U5 | bead flow cytometry, Alexa488-MEK5 binding to MEKK2 WT; actives lie on both sides | binding response (% of control), % at 10 µM | actives 1.1% (n = 290,000) | AID 1531; in the data active = binding response below about 67% or above about 130%
MEKK2wt confirm – raises or lowers MEK5 binding to wildtype human MEKK2, retest; binding response (% of control), % at 10 µM; actives 2.4% (n = 5,900); bead flow cytometry, Alexa488-MEK5 binding to MEKK2 WT; actives lie on both sides; shares compounds with MEKK3 PB1 HTS; AID 1892; in the data active = binding response below about 16% or above about 210%; inactive = in between
MEKK2mut confirm – signal of MEK5 binding to mutant human MEKK2, retest; shares compounds with MEKK3 PB1 HTS; bead flow cytometry, Alexa488-MEK5 binding to MEKK2 mutant; percent response, % at 10 µM; actives 2% (n = 5,900); in the data active = percent response mostly above about 71%, no sharp cut-off; inactive = mostly below about 38%;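 also: higher means compound restores mutant binding toward wildtype level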
MEKK3 confirm – confirmation of inhibitors of MEK5 binding to human MEKK3 | shares compounds with MEKK3 PB1 HTS | bead flow cytometry, Alexa488-MEK5 binding to MEKK3; hits give low values | binding response (% of control), % at 10 µM | actives 1.8% (n = 5,900) | AID 1894;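 active = binding response below 72% of control, or above a set upper limit, though filed actives all read lower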;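 also: lower values mean stronger disruption of MEK5 binding to MEKK3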
A number is an active result; i = inactive; nt = no result given; ! = a repeat was not active; [ ] = remark or other dose.

SMILES	MEKK2 mut-MEK5	MEKK3 PB1 HTS	VLA-4 inh	MEKK2wt PB1 HTS	MEKK2wt confirm	MEKK2mut confirm	MEKK3 confirm
Fc1ccc(C(OCCN2CCCC2)c2ccc(F)cc2)cc1	i	i	i	i	nt	nt	nt
COC12CCC3(CC1C(C)(O)C(C)(C)C)[C@H]1Cc4ccc(O)c5c4[C@@]3(CCN1CC1CC1)C2O5 (stereo partly drawn)	nt	nt	i	nt	nt	nt	nt
CC(C)(C)n1cc(C(=O)c2ccc3ccccc3c2O)cn1	i	129	i	i	i	i	i
Oc1ccccc1C1NCc2ccccc2-n2cccc21 (stereo not drawn)	i	i	i	i	nt	nt	nt
c1ccc2nc(N3CCNCC3)ccc2c1	nt	nt	i	nt	nt	nt	nt
COc1cc(OC)c(OC)cc1CNCCc1cccc(F)c1	i	i	i	i	nt	nt	nt
COc1ccc(C2(C#N)CCN(C)CC2)cc1	i	i	i	i	nt	nt	nt
Cn1cccc1/C=C1/C(=O)NC(=O)N(Cc2ccc(F)cc2)C1=O	i	i	i	i	nt	nt	nt
c1ccc(CCCN2CCN(CCOC(c3ccccc3)c3ccccc3)CC2)cc1	i	i	i	162	i	i	i
COc1ccc(CNCCc2c(C)[nH]c3ccc(OC(F)(F)F)cc23)c(OC)c1	i	i	i	139	i	i	i
COC(=O)C1=C(c2ccc(C(C)=O)cc2)C[C@@H]2CC[C@H]1N2C(=O)NC(C)C	nt	nt	i	nt	nt	nt	nt
O=C1NC(=O)C(CCc2ccncc2)(CCc2ccncc2)C(=O)N1C1CCCCC1	i	i	i	i	nt	nt	nt
O=C1NC(=O)C(=Cc2coc3ccccc3c2=O)C(=O)N1	184	i	i	282	i	i	i
CC1(c2ccccc2)NCCN2C(=O)CSC21 (stereo not drawn)	i	i	i	i	nt	nt	nt
CCc1ccc(NP(=O)(Oc2ccccc2F)Oc2ccccc2F)cc1	i	1.0[inhibitor]	i	-3.0[inhibitor]	i	i	i
C=CCN1C(=O)/C(=C/c2cc(C)n(-c3ccccn3)c2C)C(=O)NC1=S	i	i	i	61[inhibitor]	i	i	i
CC[C@H](C)[C@@H]1O[C@@]2(C=CC1C)CC1C[C@@H](CC=C(C)C(O[C@H]3CC(OC)C(O[C@H]4CC(OC)C(O)C(C)O4)C(C)O3)C(C)C=CC=C3CO[C@@H]4C(O)C(C)=C[C@@H](C(=O)O1)[C@]34O)O2 (stereo partly drawn)	nt	nt	i	nt	nt	nt	nt
Cc1cccc(N2C(=O)NC(=O)/C(=C\c3ccc4c(c3)CCCN4Cc3ccccc3)C2=O)c1	159	139	i	146	i	i	i
CCC(C)NC(=O)c1c(N)n(CC2CCCO2)c2nc3ccccc3nc12 (stereo not drawn)	i	82[inhibitor]	i	i	i	i	i
Cc1ccc(N2C(=O)CC(=O)NC2=O)cc1Cl	i	i	i	i	nt	nt	nt
COc1ccc(CNCCc2cccc(F)c2)c2ccccc12	i	i	i	151	i	i	i
O=c1[nH]c(=O)n(-c2cccc3ccccc23)c(O)c1/C=N/N1CCCCC1c1cccnc1 (stereo not drawn)	i	134	i	i	i	i	i
CC(C)CCNC(=O)c1c(N)n(CC2CCCO2)c2nc3ccccc3nc12 (stereo not drawn)	i	i	i	i	nt	nt	nt
c1ccc(CC(NCc2ccco2)c2ccccc2)cc1 (stereo not drawn)	i	129	i	i	i	i	i
Cc1ccc(NP(=O)(Oc2ccccc2F)Oc2ccccc2F)cc1	i	i	i	i	nt	nt	nt
SMILES	MEKK2 mut-MEK5	MEKK3 PB1 HTS	VLA-4 inh	MEKK2wt PB1 HTS	MEKK2wt confirm	MEKK2mut confirm	MEKK3 confirm
Cn1cccc1/C=C1/C(=O)NC(=S)N(Cc2ccc(F)cc2)C1=O	i	i	i	56[inhibitor]	i	i	i
CC/C(=N\Nc1ccccc1)c1c(O)[nH]c(=O)[nH]c1=O	i	i	i	i	nt	nt	nt
Fc1ccc(C(OCCN2CCN(CCCc3ccccc3)CC2)c2ccc(F)cc2)cc1	26	i	i	235	i	i	i
CCN1C[C@]2(OC(=O)c3ccccc3NC(C)=O)CCC(OC)C34C5C[C@H]6C(OC)[C@]5(O)[C@](O)(C[C@@H]6OC)C(C[C@@H]32)[C@H]14 (stereo partly drawn)	i	i	i	i	nt	nt	nt
CC1=NN(c2ccccc2)C(=O)C1/C=C1/C(=O)NC(=O)N(c2cccc(C)c2)C1=O (stereo not drawn)	i	i	nt	i	nt	nt	nt
Oc1ccc2c3c1OC1C(O)CC[C@@]4(O)[C@@H](C2)N(CC2CCC2)CC[C@]314 (stereo partly drawn)	i	i	i	53![inhibitor]	i	i	i
CC/C(=N\Nc1cccc2ccccc12)c1c(O)[nH]c(=O)[nH]c1=O	i	i	i	36[inhibitor]	i	i	i
O=C1NC(=O)N(C2CCCCC2)C(=O)C1C1c2ccccc2C(=O)N1Cc1ccccc1 (stereo not drawn)	i	76[inhibitor]	i	i	i	i	i
COc1cc2c3cc1Oc1cc(ccc1O)C[C@@H]1c4c(cc(OC)c(O)c4Oc4ccc(cc4)C[C@H]3N(C)CC2)CCN1C	i	i	i	134	i	i	i
CNCCc1c[nH]c2ccccc12	i	i	i	i	nt	nt	nt
COc1cc2c3cc1Oc1c(OC)c(OC)cc4c1[C@H](Cc1ccc(cc1)Oc1cc(ccc1O)C[C@H]3N(C)CC2)N(C)CC4	nt	nt	i	nt	nt	nt	nt
C[C@]12CCC3C(CC[C@H]4C[C@H](O)CC[C@]34C)C1C[C@@H](CCCCl)[C@@H]2O (stereo partly drawn)	nt	nt	i	nt	nt	nt	nt
CC(C)COc1ccc(C2(C#N)CC[N+](C)(C)CC2)cc1	i	80[inhibitor]	i	i	i	i	i
COC(=O)C1=C(c2ccc(F)cc2OCc2ccccc2)C[C@@H]2CC[C@H]1N2C(=O)NCc1ccc2c(c1)OCO2	nt	nt	i	nt	nt	nt	nt
CCC1C(c2ccccc2)NC(c2ccccc2)CC1(O)c1ccc(F)cc1 (stereo not drawn)	i	i	i	152	i	i	i
CC(N)C(=O)OC(C)(C)Cc1ccc(Cl)cc1 (stereo not drawn)	nt	nt	i	nt	nt	nt	nt
CC(NCc1cccc(Cl)c1Cl)C(O)c1ccccc1 (stereo not drawn)	i	i	i	43[inhibitor]	i	i	i
Cc1cc(C=C2C(=O)N(C)C(=S)N(C)C2=O)c(C)n1C1CCCC1	i	i	i	55[inhibitor]	i	i	i
Cc1ccc(OC(F)F)c(N2C(=O)C3C4CCC(O4)C3C2=O)c1 (stereo not drawn)	nt	nt	i	nt	nt	nt	nt
Cc1cc(/C=C2\C(=O)NC(=S)N(C)C2=O)c(C)n1C1CCCCC1	i	i	i	i	nt	nt	nt
N#CC(C#N)=C(N)c1cccnc1	i	46[inhibitor]	i	i	i	i	i
CCC(N)Cc1c[nH]c2ccccc12 (stereo not drawn)	i	64[inhibitor]	nt	i	i	i	i
